This note sets out measurements from PubChem BioAssay (NCATS).

Records with an inconclusive call do not appear. The source made the active and inactive calls. Calls follow the shape of the dose curve; as a rule, active = well fitted curve in the direction sought with a large enough effect; inconclusive = small, poorly fitted or top-dose-only effect, or another doubt; inactive = no such curve, though single readings can be large; an effect the other way counts as inactive or inconclusive.

In test [1] the target is Ubiquitin carboxyl-terminal hydrolase 1 (Homo sapiens) (UniProt O94782). In words: Inhibitors of USP1/UAF1: Pilot qHTS (AID 504865).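 Also: rhodamine fluorescence freed from ubiquitin-rhodamine substrate followed over time; top concentration of the series differs between compounds; nearly all actives have a fitted effect of over 35% in size.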 The gist of the method: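 In 50mM HEPES pH 7.8 containing 0.5mM EDTA, 1mM TCEP, 0.1 mg/ml BSA and 0.01% Tween-20, 1nM USP1/UAF1 is exposed to compound for 15 min, then Ub-Rho (150nM final) is added and fluorescence is read over time.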
Ubiquitin carboxyl-terminal hydrolase 1 (Homo sapiens), sequence (O94782 whole entry, looked up): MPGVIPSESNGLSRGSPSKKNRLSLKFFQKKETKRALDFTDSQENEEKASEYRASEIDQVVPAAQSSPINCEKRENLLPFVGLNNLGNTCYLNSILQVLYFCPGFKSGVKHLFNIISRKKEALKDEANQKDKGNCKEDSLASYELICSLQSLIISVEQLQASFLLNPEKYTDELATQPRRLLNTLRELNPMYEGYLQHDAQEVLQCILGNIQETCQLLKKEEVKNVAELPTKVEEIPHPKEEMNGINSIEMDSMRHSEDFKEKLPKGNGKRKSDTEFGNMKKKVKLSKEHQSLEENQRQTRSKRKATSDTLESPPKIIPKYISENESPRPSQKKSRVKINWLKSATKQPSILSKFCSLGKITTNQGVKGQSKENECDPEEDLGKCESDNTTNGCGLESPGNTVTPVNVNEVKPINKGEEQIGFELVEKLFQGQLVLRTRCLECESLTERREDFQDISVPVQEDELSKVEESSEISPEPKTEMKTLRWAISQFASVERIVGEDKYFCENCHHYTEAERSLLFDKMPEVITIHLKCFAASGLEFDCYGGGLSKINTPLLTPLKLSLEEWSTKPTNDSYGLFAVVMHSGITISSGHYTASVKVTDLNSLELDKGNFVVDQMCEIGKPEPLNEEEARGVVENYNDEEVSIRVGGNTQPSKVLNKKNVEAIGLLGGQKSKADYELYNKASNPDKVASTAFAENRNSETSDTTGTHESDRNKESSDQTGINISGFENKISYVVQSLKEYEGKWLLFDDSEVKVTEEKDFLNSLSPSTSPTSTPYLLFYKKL
The nature of test [2]: S16 Schwann cell viability assay (CellTiter-Glo assay) (AID 624031). Also: nearly all actives have a fitted effect of over 70% in size. Also: potency is read from the fitted curve at half-maximal effect. The gist of the method: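 Untransfected S16 rat Schwann cells; compound 24 h, 37 °C/5% CO2; CellTiter-Glo ATP luminescence. % activity vs no-cell wells and DMSO controls (0%); concentration-effect curves classed by r2, response magnitude, activity.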
For orientation: ATP-based viability assays read luminescence as a measure of living cells.

In another test the test system is CP192. The test can be described thus: qHTS profiling for inhibitors of Plasmodium falciparum proliferation (AID 504749). Also: nearly all actives have a fitted effect of over 60% in size. Also: potency is read from the fitted curve at half-maximal effect. The note with it: P. falciparum in erythrocytes, SYBR Green DNA, 72 h; series mostly up to 28.7 µM. In outline:
(§1)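 SYBR Green fluorescence of parasite DNA, read after lysis and overnight dark incubation, measured growth over 72 h in erythrocyte culture at 0.3% parasitemia and 2.5% hematocrit. Data normalised to DMSO and 0.29 uM artemisinin, with plate-drift correction.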
In general terms: qHTS replaces the single test concentration by a dilution series.

Another test deals with CP194. The test is described as above. The note with it: P. falciparum in erythrocytes, SYBR Green DNA, 72 h; series mostly up to 28.7 µM. The gist of the method:
as §1

In another test the test system is CP201. The test is described as above. The note with it: P. falciparum in erythrocytes, SYBR Green DNA, 72 h; series mostly up to 28.7 µM. The gist of the method:
as §1

Another test deals with CP203. The description is as above. The note with it: P. falciparum in erythrocytes, SYBR Green DNA, 72 h; series mostly up to 28.7 µM. In outline: as §1
The subject of another test is CP211. The description is as above. The note with it: P. falciparum in erythrocytes, SYBR Green DNA, 72 h; series mostly up to 28.7 µM. In outline:
as §1

Another test has as its system CP260. The description is as above. The note with it: P. falciparum in erythrocytes, SYBR Green DNA, 72 h; series mostly up to 28.7 µM. The gist of the method: as §1
A further test deals with CP262. Described as above. The note with it: P. falciparum in erythrocytes, SYBR Green DNA, 72 h; series mostly up to 28.7 µM. The gist of the method:
as §1

The test system of another test is CP297. The test is described as above. The note with it: P. falciparum in erythrocytes, SYBR Green DNA, 72 h; series mostly up to 28.7 µM. The gist of the method: as §1
For the next test, the system named is CP315. Described as above. The note with it: P. falciparum in erythrocytes, SYBR Green DNA, 72 h; series mostly up to 28.7 µM. The gist of the method:
as §1

A further test concerns DFO2036. The description is as above. The note with it: P. falciparum in erythrocytes, SYBR Green DNA, 72 h; series mostly up to 28.7 µM. The gist of the method: as §1
For a further test, the system named is DIV14. The description is as above. The note with it: P. falciparum in erythrocytes, SYBR Green DNA, 72 h; series mostly up to 28.7 µM. The gist of the method:
as §1

The next test concerns DIV30. The description is as above. The note with it: P. falciparum in erythrocytes, SYBR Green DNA, 72 h; series mostly up to 28.7 µM. The gist of the method: as §1
In a further test the test system is Dd2. The test is described as above. The note with it: P. falciparum in erythrocytes, SYBR Green DNA, 72 h; series mostly up to 28.7 µM. In outline: as §1
In another test the test system is GB4. The description is as above. The note with it: P. falciparum in erythrocytes, SYBR Green DNA, 72 h; series mostly up to 28.7 µM. In outline:
as §1

Another test deals with ICS. The test is described as above. The note with it: P. falciparum in erythrocytes, SYBR Green DNA, 72 h; series mostly up to 28.7 µM. In outline: as §1
A further test concerns P94_40. The test is described as above. The note with it: P. falciparum in erythrocytes, SYBR Green DNA, 72 h; series mostly up to 28.7 µM. In outline: as §1
The test system of another test is PAD. Described as above. The note with it: P. falciparum in erythrocytes, SYBR Green DNA, 72 h; series mostly up to 28.7 µM. The gist of the method: as §1
The next test relates to PC15. The description is as above. The note with it: P. falciparum in erythrocytes, SYBR Green DNA, 72 h; series mostly up to 28.7 µM. In outline:
as §1

Turning to `Nc1nc(/C(=C/CC(=O)O)C(=O)NC2C(=O)N3C(C(=O)O)=CCSC23)cs1` (stereo not drawn), the Potency entry in test [1] was “inactive”.

As to `OC[C@@H](O)[C@H]1O[C@@H]2OC(C(Cl)(Cl)Cl)O[C@H]2[C@H]1O` (stereo partly drawn), the Potency entry (in test [1]; in test [2]; in the test on CP192; in the test on CP194; in the test on CP201; with CP203) was “inactive” each time. The Potency entry in the test with CP211, with CP260, in the test on CP262, with CP297, with CP315 and with DFO2036 was “inactive” throughout. Also, the Potency entry in the test on DIV14, with DIV30, in the test with Dd2, with GB4, in the test on ICS and with P94_40 was “inactive” each time. The Potency result in the test with PAD and in the test on PC15 was “inactive” in each case.

For `C[C@@H](N)[C@@H](O)c1ccc(O)c(O)c1`, the Potency entry (in [1]; in the test on CP192; in the test on CP194; in the test with CP201; in the test on CP203; with CP211) was “inactive” throughout. The Potency entry in the test on CP260, in the test with CP262, in the test on CP297, with CP315, in the test with DFO2036 and in the test with DIV14 was “inactive” throughout. Besides, the Potency result in the test on DIV30, in the test on Dd2, in the test with GB4, in the test on ICS, in the test on P94_40 and in the test with PAD was “inactive” in each case. Also, the Potency entry in the test on PC15 was “inactive”. In test [2], the Potency was 28700 nM (active).

Turning to `C[C@]12C=CC(=O)C=C1CC[C@@H]1C2CC[C@]2(C)OC(=O)CCC12` (stereo partly drawn), the Potency entry (in test [1]; in [2]; in the test with CP192; in the test on CP194; in the test on CP201; in the test with CP203) was “inactive” in each case. For the same molecule, the Potency entry in the test on CP211, in the test on CP260, in the test with CP262, in the test with CP297, with CP315 and in the test with DFO2036 was “inactive” in each case. In addition, the Potency result in the test on DIV14, in the test on DIV30, in the test on Dd2, in the test with GB4, with ICS and in the test with P94_40 was “inactive” throughout. For the same molecule, the Potency entry with PAD and with PC15 was “inactive” in each case.

Consider `C[C@]12CCC3C(CCC4=C(Cl)C(=O)CC[C@@]43C)C1CCC2O` (stereo partly drawn), for which the Potency result (in test [1]; in [2]; with CP192; in the test on CP194; in the test with CP201; with CP203) was “inactive” in each case. The Potency entry in the test on CP211, in the test with CP260, in the test on CP262, in the test with CP297, with CP315 and in the test with DFO2036 was “inactive” in each case. Besides, the Potency result in the test on DIV14, in the test with DIV30, in the test on Dd2, in the test with GB4, in the test with ICS and in the test on P94_40 was “inactive” each time. In addition, the Potency entry with PAD and with PC15 was “inactive” throughout.

Regarding `CCCCCc1cc(O)c2c(c1)OC(C)(C)C1CC=C(C)CC21` (stereo not drawn), the Potency with CP192 was 6010 nM (active); in the test on CP194, 5360 nM (active); with CP201, 15100 nM (active); in the test on CP203, 2130 nM (active); in the test on CP211, 5360 nM (active); in the test with CP260, 1780 nM (active). Further, the Potency in the test with CP262 was 4260 nM (active); in the test on CP315 it was 4260 nM (active); with DFO2036 it was 3160 nM (active); in the test with DIV14, 1510 nM (active); in the test with DIV30 it was 2390 nM (active); in the test on Dd2, 2510 nM (active). Moreover, the Potency is 1690 nM (active) in the test on GB4; 891 nM (active) in the test on ICS; 2510 nM (active) in the test on P94_40; 1780 nM (active) with PAD; 5010 nM (active) in the test with PC15.
